# From PubChem BioAssay
# Only a sample is shown.
# aSyn UTR act: Activators working through SNCA 5'UTR binding (MLPCN); 300,000 compounds, 7.1% hits; activity score, % (tested at 7.5 µM), hits read low; alpha-synuclein 5'UTR reporter, activators screen; in the data active = activity score below about -60%
# * = called active by the depositor.
SMILES,aSyn UTR act
O=C(CCc1nnc(CCCc2ccccc2)o1)NCCCC1CCCC1,-116*
Cc1ccc(C(=O)NC(=S)N(C)C2CCCCC2)cc1,-84*
O=C(N/N=C/c1ccc([N+](=O)[O-])s1)c1ccccc1,68
CNC(=O)NC(=O)C(C)OC(=O)c1c2c(nc3ccccc13)/C(=C/c1cccs1)CC2 (stereo not drawn),-143*
On1c(-c2ccc(Cl)cc2)nc2ccccc21,-146*
N#C/C(=C(\O)c1ccco1)c1ccccn1,-91*
Cc1ccccc1NC(=O)c1cc2ccccc2o1,-172*
COc1cc(/C=C/C(=O)c2ccc3c(c2)OCCO3)cc(Br)c1OCC(=O)N(C)C,-819*
Cc1nc(-c2ccc(Cl)cc2)sc1C(=O)O,-101*
O=C(/C=C/c1ccc([N+](=O)[O-])cc1)/C=C/c1ccco1,-215*
CCC1(c2ccc(F)cc2)NC(=O)N(CC(=O)Nc2ccc(-c3nc4ccc(C)cc4s3)cc2)C1=O (stereo not drawn),-201*
COc1cc(/C=N/NS(=O)(=O)c2ccc(C)cc2)ccc1OCc1cccc(C(=O)O)c1,90
O=C(c1ccccc1)c1cc([N+](=O)[O-])ccc1N1CCOCC1,101
C=CCOc1cccc(/C=C/c2nc3ccccc3c(=O)[nH]2)c1,-182*
OCCCCNc1cccc2ccccc12,-64*
Cn1c(SCc2ccccc2)nnc1-c1ccc(O)cc1,-76*
C=CCn1c(O)c(N=NC(=S)Nc2ccccc2F)c2cc(S(=O)(=O)N3CCOCC3)ccc21,78
Cc1ccc2nc(-c3ccc(NC(=O)CSc4nc(N)cc(=O)[nH]4)cc3)sc2c1,-177*
COc1ccc(C2NN=C(c3ccc(C)cc3)S2)cc1 (stereo not drawn),-172*
Cc1ccccc1-c1nnc(CN2CCC(C)CC2)o1,-77*
CN(C)S(=O)(=O)c1cccc(NC(=O)c2cc3ccccc3o2)c1,-122*
NC(=O)c1c(/N=C/c2cccnc2)sc2c1CCCC2,-102*
Cc1ccc(NC(=O)c2ccc(CN3CCc4ccccc4C3)cc2)cc1,-101*
CCOc1ccccc1CNC(=O)c1cc2oc3ccccc3c2n1CC,66
O=C(NCc1ccccn1)c1ccc(-c2ccccc2)cc1,-107*
O=C(Nc1cccc(O)c1)c1ccc(NC(=O)C2CCCO2)cc1 (stereo not drawn),-98*
CCn1c(-c2ccc(F)cc2)cnc1SCC(=O)N1CCc2ccccc21,-85*
Cn1sc(NC(=O)c2cccc(Cl)c2)nc1=O,-118*
COc1cccc(N2C(C(C)=O)=NN(c3ccccc3)C2c2ccc(N3CCOCC3)cc2)c1 (stereo not drawn),-82*
Cc1[nH]nc2c1C(c1ccc(-c3ccc(Cl)cc3)o1)C(C#N)=C(N)O2 (stereo not drawn),-63*
